The values below come from PubChem BioAssay (EPA / NIEHS).

Read-out in assay [1]: Monokine induced gamma interferon (MIG), CXCL9 (gene 4283)
The assay is described as follows: BSK_hDFCGF_MIG: BioMAP Diversity Plus: hDFCGF Assay for Monokine induced gamma interferon (MIG) Biomarker Activity (AID 2283063). As to conditions: primary human foreskin fibroblasts; actives raise or lower the signal. Put shortly:
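Human primary foreskin fibroblasts in the hDFCGF system, exposed to test chemical for 24 h; MIG measured by ELISA. Bidirectional curve fitting against DMSO negative control as activity baseline.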

Read-out in assay [2]: Matrix Metallopeptidase 1 (MMP1), MMP1 (gene 4312)
The assay is described as follows: BSK_hDFCGF_MMP1: BioMAP Diversity Plus: hDFCGF Assay for Matrix Metallopeptidase 1 (MMP1) Biomarker Activity (AID 2283064). As to conditions: primary human foreskin fibroblasts; actives raise or lower the signal. Put shortly: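 ELISA read-out of MMP1 from human foreskin fibroblasts (primary skin cells), 24 h post-dose. Gain or loss of signal was fitted bidirectionally versus DMSO negative control; cytotoxicity was checked by SRB in parallel cultures.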

Read-out in assay [3]: Vascular cell adhesion molecule 1 (VCAM1), VCAM1 (gene 7412)
The assay is described as follows: BSK_hDFCGF_VCAM1: BioMAP Diversity Plus: hDFCGF Assay for Vascular cell adhesion molecule 1 (VCAM1) Biomarker Activity (AID 2283065).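 As to AC50: VCAM-1 protein level quantified by ELISA after 24 h chemical exposure.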 As to conditions: primary human foreskin fibroblasts; actives raise or lower the signal. Put shortly:
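ELISA readout of VCAM-1 on human dermal fibroblast primary cultures, 24 h after chemical exposure. Gain or loss of signal fitted in both directions against DMSO baseline.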

Read-out in assay [4]: Plasminogen activator inhibitor-1 (PAI1), SERPINE1 (gene 5054)
The assay is described as follows: BSK_hDFCGF_PAI1: BioMAP Diversity Plus: hDFCGF Assay for Plasminogen activator inhibitor-1 (PAI1) Biomarker Activity (AID 2283066). To be noted: primary human foreskin fibroblasts; actives raise or lower the signal. Put shortly:
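PAI-1 levels in human dermal foreskin fibroblasts were quantified by ELISA 24 h after dosing, with gain or loss analysed against DMSO. Overt cytotoxicity was checked by sulforhodamine B total-protein staining in parallel cultures.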

Read-out in assay [5]: Intercellular Adhesion Molecule 1 (ICAM1), ICAM1 (gene 3383)
In words: BSK_KF3CT_ICAM1: BioMAP Diversity Plus: KF3CT Assay for Intercellular Adhesion Molecule 1 (ICAM1) Biomarker Activity (AID 2283067). As to conditions: primary human keratinocytes with fibroblasts; actives raise or lower the signal. In a few lines:
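Cell-surface ICAM-1 was measured by ELISA 24 h after dosing primary human skin keratinocytes co-cultured with fibroblasts. Parallel SRB staining tracked overt cytotoxicity. Gain or loss of signal was fitted relative to DMSO.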

Read-out in assay [6]: Interferon-gamma inducible Protein 10 (IP10), CXCL10 (gene 3627)
In words: BSK_KF3CT_IP10: BioMAP Diversity Plus: KF3CT Assay for Interferon-gamma inducible Protein 10 (IP10) Biomarker Activity (AID 2283068). To be noted: primary human keratinocytes with fibroblasts; actives raise or lower the signal. Put shortly:
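Signal is secreted/surface IP-10 by ELISA in a human primary skin co-culture of keratinocytes and foreskin fibroblasts, taken 24 h post-dosing; DMSO served as negative control.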

A short description of assay [7]: BSK_KF3CT_SRB: Viability Assessment in the BioMAP Diversity Plus: KF3CT Assay (AID 2283069).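 Also: read 24 h after compound addition.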 To be noted: primary human keratinocytes with fibroblasts. Put shortly: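 SRB read-out at 560 nm (0.1% stain, TCA-fixed cells) gauges overt cytotoxicity in a human skin keratinocyte–fibroblast co-culture 24 h post-dosing. Signal change was fitted bidirectionally relative to DMSO control.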

Read-out in assay [8]: TIMP metallopeptidase inhibitor 2 (TIMP2), TIMP2 (gene 7077)
The assay is described as follows: BSK_KF3CT_TIMP2: BioMAP Diversity Plus: KF3CT Assay for TIMP metallopeptidase inhibitor 2 (TIMP2) Biomarker Activity (AID 2283071). As to conditions: primary human keratinocytes with fibroblasts; actives raise or lower the signal. In a few lines:
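TIMP-2 measured by ELISA at 24 h in human keratinocyte/fibroblast primary co-cultures exposed to chemicals. Both increases and decreases were fitted against DMSO. Parallel cultures were stained with SRB for total protein as an overt-cytotoxicity check.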

Read-out in assay [9]: Transforming growth factor beta 1 (TGFb1), TGFB1 (gene 7040)
In words: BSK_KF3CT_TGFb1: BioMAP Diversity Plus: KF3CT Assay for Transforming growth factor beta 1 (TGFb1) Biomarker Activity (AID 2283072). As to conditions: primary human keratinocytes with fibroblasts; actives raise or lower the signal. In a few lines:
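ELISA quantifies TGF-b1 at 24 h post-dose in a primary human skin co-culture of keratinocytes and fibroblasts, with gain or loss judged against DMSO. Parallel SRB total-protein staining flags overt cytotoxicity.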

Read-out in assay [10]: Interleukin-1 alpha (IL1a), IL1A (gene 3552)
The assay is described as follows: BSK_KF3CT_IL1a: BioMAP Diversity Plus: KF3CT Assay for Interleukin-1 alpha (IL1a) Biomarker Activity (AID 2283070). To be noted: primary human keratinocytes with fibroblasts; actives raise or lower the signal. In a few lines:
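Primary skin co-culture (keratinocytes, foreskin fibroblasts), 24 h exposure; ELISA for IL-1a; bidirectional curve fit vs DMSO.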

Usually AC50 stands for the concentration giving half of the maximal activity seen.

Activity calls are given as the source filed them. The calls were made as follows: active = hit-call score of the fitted dose curve at least 0.9, where 1 is the maximum; inactive = score below 0.9.

As for `CCCCCCCCOC(=O)c1cc(O)c(O)c(O)c1`, the AC50 in assay [1] is 19.7 µM (active); in assay [2] it was 37.6 µM (active); in [3], 7.8 µM (active); in [4], 15.2 µM (active); in assay [5], 29.2 µM (active); in [6] it was 12.3 µM (active). In addition, the AC50 in [7] is 15.3 µM (active); in assay [8] it was 13.2 µM (active).
Regarding `CCN(CC)C(=O)c1cc(S(=O)(=O)Cc2ccccc2)c(N2CCC(c3ccccc3)CC2)cc1N(CC)CCN(C)C`, the result in [1], in assay [2], in [3], in assay [5], in [6] and in [8] was inactive. In assay [9], the outcome was inactive. Further, the AC50 in [4] is 4.69 µM (active); in assay [7], 28 µM (active).
Regarding `CC(C)(O)c1ccc(CNC(=O)c2cccnc2Oc2ccc3nonc3c2)cc1`, the outcome in assay [1], in assay [2], in assay [3], in [4], in assay [5] and in [7] was inactive. Moreover, the outcome in assay [10] and in [8] was inactive.
Turning to `CN1C(=O)CC[C@H]1c1cccnc1`, the outcome in assay [1], in assay [2], in assay [3], in assay [4], in [5] and in [6] was inactive. Also, the result in [7], in assay [10] and in [8] was inactive.
As for `NC(=O)c1nc(-c2cccc(-c3cc(F)ccc3OCC(F)(F)C(F)(F)F)c2)n[nH]1`, the AC50 in [1] is 35 µM (active); in [2], 39.5 µM (active); in assay [3], 35.1 µM (active); in [4], 32.8 µM (active); in [5] it was 35.2 µM (active); in assay [6], 39.3 µM (active). Besides, the AC50 in [7] was 37 µM (active); in assay [8], 35 µM (active).
`COCC(C)OCC(C)OCC(C)O` (stereo not given): the outcome in assay [1], in [2], in [3], in assay [4], in assay [5] and in assay [6] was inactive. The outcome in assay [7], in assay [8] and in [9] was inactive.
With `O=c1c(-c2ccc(O)cc2)coc2cc(O)cc(O)c12`, the result in assay [1], in [3], in assay [5], in [6], in assay [7] and in [10] was inactive. Further, the result in assay [8] and in assay [9] was inactive. For the same compound, the AC50 in assay [2] was 15.1 µM (active); in [4], 20 µM (active).
For the compound `CC(=O)N1CCN(c2ccc(OC[C@H]3CO[C@](Cn4ccnc4)(c4ccc(Cl)cc4Cl)O3)cc2)CC1`, the AC50 in [1] was 36.9 µM (active); in [2] it was 32.6 µM (active); in assay [3], 35.5 µM (active); in assay [4] it was 34.2 µM (active); in [5], 30.9 µM (active); in [6], 34.5 µM (active). Further, the AC50 was 26.6 µM (active) in assay [7], 31.5 µM (active) in assay [8] and 29.2 µM (active) in [9].
On to `Cc1cn([C@H]2C[C@H](N=[N+]=[N-])[C@@H](CO)O2)c(=O)[nH]c1=O`, for which the outcome in assay [1], in assay [2], in assay [3], in assay [4], in [5] and in assay [6] was inactive. Besides, the result in [7] and in [8] was inactive.
`O=C=NCCCCCCN=C=O`: the result in [1], in [2], in assay [3], in [4], in [5] and in assay [6] was inactive. In [7], the result was inactive.
`OCCO`: the result in assay [1], in [2], in assay [3], in assay [4], in assay [5] and in [6] was inactive. For the same compound, the outcome in assay [7], in assay [10] and in assay [8] was inactive.
As for `Cc1c2ccccc2c(C)c2c1ccc1ccccc12`, the outcome in [1], in assay [2], in assay [5], in [6], in [7] and in [8] was inactive. Also, the figures for the AC50 in [3] and in assay [4] were 3.97 µM (active) and 10.1 µM (active), respectively.
Take `CCCC(=O)OCCC(C)C`: the outcome in assay [1], in assay [2], in [3], in [4], in assay [5] and in assay [6] was inactive. For the same compound, the result in [7], in assay [10], in assay [8] and in assay [9] was inactive.
As to `CCCCCCCC[Si](OCC)(OCC)OCC`, the outcome in assay [1], in assay [2], in [3], in assay [4], in assay [5] and in [7] was inactive. Besides, the outcome in assay [10] and in assay [8] was inactive. Also, in [6], the AC50 was 37.5 µM (active).
Take `OC12N=C(c3ccccc3)SC1Cc1cc(Cl)ccc12` (stereo not given): the result in assay [1], in [2], in assay [3], in [4], in [5] and in assay [6] was inactive. In addition, the result in assay [7] and in assay [8] was inactive.
On to `CN(C)C(=O)C1(N2CCCCC2)CCN(CC[C@@]2(c3ccc(Cl)c(Cl)c3)CN(C(=O)c3ccccc3)CCO2)CC1`, for which the AC50 was 33.3 µM (active) in [1]; 29.2 µM (active) in [2]; 14.9 µM (active) in assay [3]; 12.3 µM (active) in assay [4]; 35.2 µM (active) in [5]; 31.3 µM (active) in assay [6]. For the same compound, the AC50 in [7] was 28.4 µM (active); in assay [10], 34.3 µM (active); in assay [8] it was 32.7 µM (active).
Consider `CCCCCc1ccc(N)cc1`, for which the result in [1], in assay [2], in assay [3], in assay [4], in assay [5] and in assay [10] was inactive. Moreover, the AC50 is 24.4 µM (active) in assay [7] and 20.8 µM (active) in [8].
On to `c1ccc2n[nH]nc2c1`, for which the outcome in [1], in assay [2], in assay [3], in assay [4], in [5] and in assay [6] was inactive. Also, the result in assay [7], in assay [10] and in [8] was inactive.
